# Results: PubChem BioAssay (Tox21)
# Values without a mark were called inactive. A call without a number means that no potency is given here. The source made the active and inactive calls. Calls follow the shape of the dose curve; as a rule, active = well fitted curve in the direction sought with a large enough effect in the repeat runs; inconclusive = weak or mixed curves; inactive = flat fitted curve, though single readings scatter.
# Assay: qHTS assay to test for compound auto fluorescence at 590 nm (red) in HepG2 cell free culture (AID 720684)
# Conditions: cell-free medium autofluorescence, red 540/590 nm; series mostly up to 91.3 µM
# Procedure, shortened: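 Measured in medium alone (MEM containing 10% FBS) following pintool addition of compound; emission at 590 nm with 540 nm excitation, referenced to Rose Bengal sodium.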
# Tags tell the direction and shape of the fitted curve or compound fluorescence and quenching.
row,SMILES,Potency
1,Nc1cc(Cl)c(O)c(Cl)c1,inactive
2,Cc1ccc(O)c(O)c1,inactive
3,CN1CCN2c3ccccc3Cc3ccccc3C2C1 (centres undefined),inactive
4,O=C(c1ccc(O)c(O)c1)c1ccc(O)cc1O,inactive
5,O=C1NC(=O)[C@@H]2CC=CC[C@H]12,inactive
6,CC(C)(C)c1ccc(C(O)CCCN2CCC(C(O)(c3ccccc3)c3ccccc3)CC2)cc1 (centres undefined),inactive
7,Cc1cc(=O)oc2cc(O)cc(O)c12,inactive
8,Cc1cc(C(C#N)c2ccc(Cl)cc2)c(Cl)cc1NC(=O)c1cc(I)cc(I)c1O (centres undefined),inactive
9,CC[C@H](C)COC(=O)/C=C/c1ccc(N=Cc2ccc(OC)cc2)cc1,inactive
10,COC1=C(OC)C(=O)C(CCCCCCCCCCO)=C(C)C1=O,inactive
11,Cc1ccc(O)c(N)c1,inactive
12,COC(C)=O,inactive
13,CN1CCN(Cc2cc(-c3ccc4[nH]c(=O)oc4c3)co2)[C@@H](c2ccc(F)cc2)C1,inactive
14,C/C=C/C=C/COC(=O)C(C)C,inactive

# Assay: qHTS assay to test for compound auto fluorescence at 460 nm (blue) in HepG2 cell free culture (AID 720685); also: potency is read from the fitted curve at half-maximal effect
# Conditions: Cell-free culture medium, blue autofluorescence 405/460 nm; series mostly up to 91.3 µM
# Procedure, shortened: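 Compound (23 nL) or DMSO pinned into cell-free MEM with 10% FBS; blue fluorescence read at 405/460 nm excitation/emission, expressed as auto-fluorescence equivalency to triamterene.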
SMILES,Potency,"fluorescence, % of fluorescent control"
O=C1CCc2cc(OCCCCc3nnnn3C3CCCCC3)ccc2N1,inactive,
CCCNCCC,inactive,
CC(C(=O)O)c1ccc2c(c1)[nH]c1ccc(Cl)cc12 (centres undefined),inactive,
O=C1CCc2ccc(OCCCCN3CCN(c4cccc(Cl)c4Cl)CC3)cc2N1,inactive,
C#C[C@]1(OC(C)=O)CC[C@H]2[C@@H]3CCC4=C[C@@H](OC(C)=O)CC[C@@H]4[C@H]3CC[C@@]21C,inactive,
Nc1nc(-c2ccccc2)cs1,inactive,
CC1(C)[C@@H](O)CC[C@]2(C)[C@H]3C(=O)C=C4[C@@H]5C[C@@](C)(C(=O)O)CC[C@]5(C)CC[C@@]4(C)[C@]3(C)CC[C@@H]12,inactive,
COc1cccc2c1C(=O)c1c(O)c3c(c(O)c1C2=O)C[C@@](O)(C(C)=O)C[C@@H]3O[C@H]1C[C@H](N)[C@H](O)[C@H](C)O1,inactive,
CCc1cccc(CC)c1NC(=O)CN(CC(=O)O)CC(=O)O,,-0.0593% [at 18.6 µM]
CN1CCC[C@@H]1CCO[C@](C)(c1ccccc1)c1ccc(Cl)cc1,inactive,
Clc1ccnc(Cl)n1,inactive,
CNc1ccc([N+](=O)[O-])cc1,inactive,
CN(C)c1ccc(C(=C2C=CC(=[N+](C)C)C=C2)c2ccc(N(C)C)cc2)cc1,inactive,
CCC(C)[O-].CCC(C)[O-].CCOC(=O)/C=C(/C)[O-].[Al+3],inactive,
CCCCCCCCCCCCCC[N+](C)(C)Cc1ccccc1,inactive,
Oc1cc(Cl)cc(Cl)c1Cl,inactive,
C#C[C@]1(O)CC[C@H]2[C@@H]3[C@H](C)CC4=C(CCC(=O)C4)[C@H]3CC[C@@]21C,inactive,
Cc1ccc(O)c(O)c1,inactive,
Cc1ccc(C)cc1,inactive,
CN1CCN2c3ccccc3Cc3ccccc3C2C1 (centres undefined),inactive,
O=C(c1ccc(O)c(O)c1)c1ccc(O)cc1O,inactive,
O=C1NC(=O)[C@@H]2CC=CC[C@H]12,inactive,
Cc1cc(=O)oc2cc(O)cc(O)c12,39.8 µM [fluorescent] (active),
Cc1cc(C(C#N)c2ccc(Cl)cc2)c(Cl)cc1NC(=O)c1cc(I)cc(I)c1O (centres undefined),inactive,
CC[C@H](C)COC(=O)/C=C/c1ccc(N=Cc2ccc(OC)cc2)cc1,inactive,
COC1=C(OC)C(=O)C(CCCCCCCCCCO)=C(C)C1=O,inactive,
Cc1ccc(O)c(N)c1,inactive,
COC(C)=O,inactive,
CN1CCN(Cc2cc(-c3ccc4[nH]c(=O)oc4c3)co2)[C@@H](c2ccc(F)cc2)C1,inactive,

# Assay: qHTS assay to test for compound auto fluorescence at 535 nm (green) in HepG2 cell free culture (AID 720686)
# Conditions: Cell-free medium, green autofluorescence 485/535 nm; series mostly up to 91.3 µM
row,SMILES,Potency
1,O=C1CCc2cc(OCCCCc3nnnn3C3CCCCC3)ccc2N1,inactive
2,O=C1CCc2ccc(OCCCCN3CCN(c4cccc(Cl)c4Cl)CC3)cc2N1,inactive
3,C#C[C@]1(OC(C)=O)CC[C@H]2[C@@H]3CCC4=C[C@@H](OC(C)=O)CC[C@@H]4[C@H]3CC[C@@]21C,inactive
4,Nc1nc(-c2ccccc2)cs1,inactive
5,CC1(C)[C@@H](O)CC[C@]2(C)[C@H]3C(=O)C=C4[C@@H]5C[C@@](C)(C(=O)O)CC[C@]5(C)CC[C@@]4(C)[C@]3(C)CC[C@@H]12,inactive
6,COc1cccc2c1C(=O)c1c(O)c3c(c(O)c1C2=O)C[C@@](O)(C(C)=O)C[C@@H]3O[C@H]1C[C@H](N)[C@H](O)[C@H](C)O1,inactive
7,Cc1c(C)c2c(c(C)c1OC(=O)c1cccnc1)CC[C@@](C)(CCC[C@H](C)CCC[C@H](C)CCCC(C)C)O2,inactive
8,CN1CCC[C@@H]1CCO[C@](C)(c1ccccc1)c1ccc(Cl)cc1,inactive
9,O=c1oc2cc(O)ccc2c2oc3cc(O)ccc3c12,inactive
10,Clc1ccnc(Cl)n1,inactive
11,O=C1c2ccccc2C(=O)N1SC1CCCCC1,inactive
12,CNc1ccc([N+](=O)[O-])cc1,inactive
13,CN(C)c1ccc(C(=C2C=CC(=[N+](C)C)C=C2)c2ccc(N(C)C)cc2)cc1,inactive
14,C#C[C@]1(O)CC[C@H]2[C@@H]3[C@H](C)CC4=C(CCC(=O)C4)[C@H]3CC[C@@]21C,inactive
15,Nc1cc(Cl)c(O)c(Cl)c1,inactive
16,Cc1ccc(O)c(O)c1,inactive
17,Cc1ccc(C)cc1,inactive
18,CN1CCN2c3ccccc3Cc3ccccc3C2C1 (centres undefined),inactive
19,O=C(c1ccc(O)c(O)c1)c1ccc(O)cc1O,inactive
20,O=C1NC(=O)[C@@H]2CC=CC[C@H]12,inactive
21,CC(C)(C)c1ccc(C(O)CCCN2CCC(C(O)(c3ccccc3)c3ccccc3)CC2)cc1 (centres undefined),inactive
22,Cc1cc(=O)oc2cc(O)cc(O)c12,inactive
23,COC1=C(OC)C(=O)C(CCCCCCCCCCO)=C(C)C1=O,inactive
24,Cc1ccc(O)c(N)c1,inactive
25,COC(C)=O,inactive
26,C/C=C/C=C/COC(=O)C(C)C,inactive
